# According to PubChem BioAssay AID488969 (Vanderbilt High Throughput Screening Facility, 2010):
# In all, about 110,000 compounds were measured (“z-score”: median about -0.1, highest 2% from about 2 on). Only a selection was taken, and the highest values are over-represented in it overall. Calls of active or inactive are those of the source.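 How the source made its calls: active means z-score in the third read window above 3 or below -3; inactive means the rest.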
# Target: Metabotropic glutamate receptor 8 (Rattus norvegicus) (UniProt P70579)
# Test: mGluR8 Gi/Go-coupled signaling modulation – cell-based, rat, thallium flux, HTS, primary screen (AID 488969)
# Settings: HEK293 rat mGluR8, GIRK (G protein-gated inwardly rectifying potassium channel) thallium flux, FluoZin2; at 10 µM; stronger effect = higher value; submaximal glutamate (EC20) added with thallium
# Sequence of Metabotropic glutamate receptor 8 (Rattus norvegicus) (P70579 whole entry, looked up): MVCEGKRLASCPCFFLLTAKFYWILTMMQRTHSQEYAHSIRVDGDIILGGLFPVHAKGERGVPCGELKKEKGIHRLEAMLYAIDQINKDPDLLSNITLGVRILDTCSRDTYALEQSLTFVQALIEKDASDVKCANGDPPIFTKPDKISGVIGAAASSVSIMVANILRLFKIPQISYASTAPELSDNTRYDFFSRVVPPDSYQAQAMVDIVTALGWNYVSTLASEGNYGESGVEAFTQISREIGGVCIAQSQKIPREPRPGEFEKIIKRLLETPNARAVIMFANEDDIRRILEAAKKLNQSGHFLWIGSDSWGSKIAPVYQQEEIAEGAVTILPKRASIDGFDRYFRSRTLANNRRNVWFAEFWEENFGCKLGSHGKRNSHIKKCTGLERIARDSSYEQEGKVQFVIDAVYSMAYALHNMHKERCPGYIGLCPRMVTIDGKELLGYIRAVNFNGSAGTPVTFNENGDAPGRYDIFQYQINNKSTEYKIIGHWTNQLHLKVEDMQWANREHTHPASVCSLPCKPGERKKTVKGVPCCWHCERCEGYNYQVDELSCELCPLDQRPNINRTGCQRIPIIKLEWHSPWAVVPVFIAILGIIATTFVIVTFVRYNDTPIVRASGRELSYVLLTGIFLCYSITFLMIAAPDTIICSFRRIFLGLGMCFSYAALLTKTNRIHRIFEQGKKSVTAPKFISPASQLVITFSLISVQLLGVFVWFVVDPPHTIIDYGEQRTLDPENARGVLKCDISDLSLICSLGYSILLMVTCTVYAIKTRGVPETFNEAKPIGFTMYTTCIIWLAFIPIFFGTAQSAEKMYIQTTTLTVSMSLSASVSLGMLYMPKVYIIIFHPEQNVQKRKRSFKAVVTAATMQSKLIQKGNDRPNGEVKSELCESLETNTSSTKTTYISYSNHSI
row,Compound,z-score
1,C/C(=N/NC(=O)CNc1ccc(C)cc1)c1ccc(Br)s1,0.214
2,Cc1ccc(OCC(=O)N/N=C\c2ccc(-c3cccc(C(=O)O)c3)o2)c(C)c1,3.24 (active)
3,CC1CCc2nc(NC(=O)CN3CCOCC3)sc2C1 (stereo not drawn),-0.313
4,Cc1nn(C)c(C)c1S(=O)(=O)N(CC(=O)NCCCOC(C)C)c1ccc(C(C)C)cc1,-0.0899
5,COc1cc(C)c(S(=O)(=O)N2CCOCC2)cc1C,0.136
6,CCc1ccc(/C=N/NC(=S)NCCc2ccccc2)cc1,0.0899
7,O=C(N/N=C1/C(=O)c2cccc3cccc1c23)c1ccc(Cl)cc1,3.2 (active)
8,COc1ccc(C2/C(=C(/O)c3ccccc3)C(=O)C(=O)N2CO)cc1 (stereo not drawn),0.305
9,CN1CCN(S(=O)(=O)c2cccc(C(=O)Nc3nc(-c4ccccc4)cs3)c2)CC1,-0.528
10,O=C(O)C1CC=CCC1C(=O)NCc1ccc2c(c1)OCO2 (stereo not drawn),-0.618
11,CC12CC3(C)CC(C)(C1)CC(C(=O)NC(=S)N1CCOCC1)(C2)C3,8.61 (active)
12,COc1ccccc1NC(=O)CSc1ccc2nnc(-c3cccnc3)n2n1,-0.277
13,Cc1ccc2nc(NC(=S)NC(=O)c3cccs3)sc2c1,4.64 (active)
14,Cc1ccc(-c2ccc(/C=C/C(=O)c3ccccc3)o2)cc1,-0.233
15,COc1ccc(C(=O)NC(=S)N2CCC(C)CC2)cc1,14.2 (active)
16,COc1cc(C2C(C(=O)N3CCOCC3)=C(C)NC3=C2C(=O)CCC3)ccc1OC(C)=O (stereo not drawn),0.401
17,O=C(CCN1C(=O)COc2ccccc21)NCCN1CCc2ccccc2C1,-0.306
18,CCOC(=O)C(=O)N=Nc1c(O)[nH]c2ccccc12,-0.0577
19,COC(=O)c1sc(NC(=S)NC(=O)c2cccc(C)c2)nc1C,4.51 (active)
20,CC(NC(=O)c1ccc(-c2cc(C(F)(F)F)ccc2Cl)o1)c1ccccc1 (stereo not drawn),-0.132
21,Cc1ccc(N2C(=O)C(Cl)=C(N3CCOCC3)C2=O)cc1Cl,-0.0801
22,Cc1ccc2cccc(NC(=S)NC(=O)c3ccn(C)n3)c2n1,6.02 (active)
23,Cc1cnc(NC(=O)CSc2ccccc2)s1,-0.175
24,COc1ccc(N2CCN(C(=O)CCCn3c(=S)[nH]c4cc5c(cc4c3=O)OCO5)CC2)cc1,-0.487

row,Compound,z-score
1,COc1nc(-c2ccccc2)ccc1-c1noc(-c2ccccc2)n1,0.293
2,Cc1[nH]n2c(=O)c3c(nc2c1-c1ccccc1)CCC3,-1.66
3,Cc1ccc(N(CC(=O)NCc2ccco2)S(=O)(=O)c2ccccc2)cc1,0.374
4,Cc1ccc(C(=O)NC(=S)NNS(=O)(=O)c2ccc(C)cc2)cc1,0.234
5,COc1ccc(/C=C/C(=O)Nc2ccc(N3CCOCC3)cc2)cc1,-0.219
6,CCCOc1cccc(C(=O)NC(=S)Nc2ccccc2)c1,0.0309
7,Cc1c(C(N)=O)sc2ncn(CC(=O)OC(C)C)c(=O)c12,0.619
8,N#Cc1ccccc1NC(=O)CNc1ccc(Cl)c(C(F)(F)F)c1,2.38
9,O=C(CSc1nnc(CNC(=O)c2ccco2)o1)c1ccccc1,0.135
10,CC(C)NC(=S)NN(c1ccccc1)c1ccccc1,2.38
11,CSc1nnc(-c2cc(-c3ccc(C)cc3)nc3ccccc23)o1,-0.0721
12,O=C1c2ccccc2C(=O)N1c1ccc(-c2nc3ccccc3o2)cc1,0.248
13,Cc1ccccc1-n1c(O)c(/C=N/N2CCCCC2c2cccnc2)c(=O)[nH]c1=O (stereo not drawn),-0.187
14,CN(Cc1ccccc1)C(=S)NC(=O)c1ccc(-c2ccccc2)cc1,4.13 (active)
15,COc1ccc(-c2cc(C(F)F)n3ncc(C(=O)N4CCN(C)CC4)c3n2)cc1,-0.201
16,CCOc1ccc(C(=O)Nc2nc(C)cc(C)n2)cc1[N+](=O)[O-],-0.36
17,CCOC(=O)c1cc(NC(=O)COc2ccc([N+](=O)[O-])cc2)cc(C(=O)OCC)c1,-0.0752
18,COC(=O)c1[nH]c2ccc(C)cc2c1NC(=O)CN1CCCC(C)(C)C1,-0.603
19,COC(=O)c1ccc2c(=O)n(CC3CCCO3)c(=S)[nH]c2c1 (stereo not drawn),7.72 (active)
20,Cc1ccc(NC(=S)NCCO)c(C)c1,-0.044
21,CC(=O)Nc1ccc(Oc2cc(C#N)c(C#N)cc2N2CCOCC2)cc1,0.123
22,CC(C)COP(=O)(c1ccc(N(C)C)cc1)C(Nc1ccccc1)c1ccccc1 (stereo not drawn),-0.803
23,Cc1cccc(N2C(=O)CS/C2=N\NC(=O)c2ccc(Cl)cc2)c1C,3.96 (active)
24,COc1ccc(-c2[nH]ncc2/C=N\NC(=O)c2ccc(C(C)(C)C)cc2)cc1OC,-0.413

row,Compound,z-score
1,CCN(CC)CCNC(=O)C12CC3CC(C)(CC(C)(C3)C1)C2,0.873
2,CN1CCN(S(=O)(=O)c2cccc(S(=O)(=O)c3cccc(S(=O)(=O)N4CCN(C)CC4)c3)c2)CC1,14 (active)
3,Cc1[nH]n2c(=O)cc(-c3ccc([N+](=O)[O-])cc3)nc2c1-c1ccccc1,-1.93
4,Nc1nc(NCc2ccccc2)nc(NCc2ccccc2)c1[N+](=O)[O-],-0.14
5,CC(C)c1ccc(C(=O)N2CCCN(C(=O)c3ccc(C(C)C)cc3)CC2)cc1,-0.119
6,CCC(=O)Nc1nc2ccccc2n1CCN(CC)CC,-0.0953
7,O=C(Nc1cc(C(F)(F)F)ccc1N1CCOCC1)c1cn2ccccc2n1,-0.314
8,COCCn1c(C)cc(C(=O)COC(=O)c2cncc(Br)c2)c1C,0.145
9,CCc1ccc(NC(=O)COn2nnc3ccc(S(=O)(=O)N(C)C)cc32)cc1,-0.27
10,O=C1C=C(c2ccccc2)C(=O)N1Nc1ccccc1,0.219
11,Cc1c(CCOC(=O)CC23CC4CC(CC(C4)C2)C3)sc[n+]1Cc1ccccc1,0.256
12,CCCCCCn1c(C)nc2c(c1=O)c1nc3ccccc3nc1n2/N=C/c1ccco1,0.218
13,O=C1NC(c2ccccc2)C(C(=O)c2cccs2)C(O)(C(F)(F)F)N1 (stereo not drawn),-0.23
14,O=C1C(=C(c2ccccc2)c2ccccc2)Nc2ccccc21,-1.32
15,CC1(C)CC(=O)C=C(NC2CCCCCCC2)C1,-0.289
16,CCCCCC(=O)Nc1c(-c2ccc(OC)cc2)c(=O)c2ccccc2n1C,0.109
17,CCC(=C(c1ccc(OC)cc1)c1ccc(OC)cc1)c1cn(CC(O)CN2CCN(C)CC2)c2ccccc12 (stereo not drawn),2.63
18,CCCC(=O)NC(=S)Nc1ccccc1C(=O)OC,0.0764
19,CCOC(=O)c1[nH]c(C)c(C(=O)NC2CCCCC2)c1C,3.27 (active)
20,c1cc2c3c(cccc3c1)C(N1CCCCCC1)=N2,0.822
21,O=C(NCC(=O)N(Cc1cccs1)C(C(=O)NC1CCCC1)c1ccco1)c1cccs1 (stereo not drawn),0.741
22,CCc1ccc(/C=C/C(=O)c2ccc(N3CCOCC3)cc2)cc1,0.286
23,COc1ccc(C)cc1NC(=O)C(Sc1ccccc1)c1ccccc1 (stereo not drawn),0.296
24,CCS(=O)CCSC(=N)N (stereo not drawn),-0.0992

row,Compound,z-score
1,COc1cc(/C=N/NC(=O)COc2ccc(Cl)cc2)ccc1OS(=O)(=O)c1ccc(C)cc1,-0.0849
2,N#Cc1cc(C(=O)c2ccccc2OCC(=O)Nc2ccccc2Cl)cn(C2CCCCC2)c1=O,-0.433
3,CC(C)c1nc(NCCN2CCOCC2)c(C#N)c2c1COC(C)(C)C2,-0.502
4,S=C(Nc1ccccc1Oc1ccccc1)Nc1cccc(Cl)c1Cl,4.09 (active)
5,CCOC(=O)C1CCN(C(=O)c2ccccc2Oc2ccccc2)CC1,-0.386
6,O=C(NC(=S)Nc1ccc(S(=O)(=O)N2CCCCCC2)cc1)c1cccs1,-0.208
7,CC1CCC(NC(=O)Cn2c(=O)[nH]c3ccsc3c2=O)CC1 (stereo not drawn),-0.274
8,Cc1nc(NCCc2ccc(S(N)(=O)=O)cc2)c2c(C)c(C)sc2n1,6.05 (active)
9,Cc1cccc(OCCn2c(=O)sc3ccccc32)c1,-0.343
10,Cc1cccc(Nc2n[nH]c(C)c2[N+](=O)[O-])c1,0.073
11,CCOC(=O)c1ccc(Nc2ncnc3nc[nH]c23)cc1,-0.0179
12,CCN1CCN(C(CNC(=O)c2ccc3c(c2)OCO3)c2cccnc2)CC1 (stereo not drawn),-0.319
13,O=[N+]([O-])c1ccc(NC(=S)NCCc2ccccc2)cc1,2.91
14,Cn1c(SCC(=O)NNC(=O)Cc2ccccc2)nnc1-c1ccc(Cl)cc1,-0.126
15,O=C(Nc1ccccc1N1CCOCC1)c1ccccc1[N+](=O)[O-],-0.093
16,COc1ccc2cc(C(=O)NCC(=O)O)sc(=O)c2c1OC,3.42 (active)
17,O=C(N/N=C/c1c(Cl)cccc1Cl)c1cccc(F)c1,3.05 (active)
18,FC(F)(F)C1=CC(c2ccccc2)=NCCN1,-0.25
19,Cn1cc(CN2CCc3ccccc3C2)c2ccccc21,0.58
20,COc1ccc(CCN2C(=O)C(Oc3ccccc3)C2c2ccc3c(c2)OCO3)cc1 (stereo not drawn),-0.146
21,COc1ccc(C(=O)NC(=S)N2CCCCC2)cc1,3.44 (active)
22,Cc1ccccc1C(=O)Oc1ccc(Br)cc1C(=S)N1CCCC1,-0.342
23,O=C(N/N=C/c1c(Cl)cccc1Cl)c1ccc(F)cc1,-0.476
24,CCOC(=O)N1CCN(c2cc(=O)n(C3CCCCC3)c(=O)[nH]2)CC1,0.0254

row,Compound,z-score
1,Cc1ccc(-n2c(C3CC3c3ccc(Cl)cc3)n[nH]c2=S)cc1 (stereo not drawn),0.832
2,Cc1ccccc1NC(=S)NC(=O)CCc1ccccc1,2.94
3,CCOC(=O)c1cc(NC(=O)c2ccoc2C)cc(C(=O)OCC)c1,-2.39
4,C=CCn1c(SCC(=O)NCCC2=CCCCC2)nc2ccc(Cl)cc2c1=O,-0.151
5,O=C(c1ccc(F)cc1)N1CCN(c2ncccn2)CC1,-0.204
6,CCCCOC(=O)n1c(=S)oc2cc(Cl)ccc21,-0.00789
7,CCCCn1c(SCC(=O)NCc2ccco2)nc2c(sc3ccccc32)c1=O,-0.00992
8,CCC(C)NC(=O)CSc1nc2c(sc(=S)n2Cc2ccco2)c(=O)n1-c1ccccc1 (stereo not drawn),0.437
9,COC(=O)c1cc(NC(=O)C2CC2)cc(C(=O)OC)c1,0.0071
10,CN1C(=O)CSC1=NCC12CC3CC(CC(C3)C1)C2,-0.123
11,Cc1ccc(C(=O)OCC(=O)Nc2sccc2C(N)=O)cc1NC(=O)c1ccco1,-0.747
12,O=c1c(O)c(-c2ccc3c(c2)OCO3)oc2ccccc12,-0.981
13,COc1cc(NC(=O)c2ccc(COCC(F)(F)F)o2)cc(OC)c1OC,2.1
14,O=C1Nc2ccccc2C12OCCO2,-0.0845
15,CNc1nc(OCC(F)(F)F)nc(N2CCOCC2)n1,-0.112
16,Cc1cccc(C(=O)NC(=S)NNC(=O)c2ccccc2Cl)c1,5.34 (active)
17,O=C(NC(=S)N1CCOCC1)C12CCC3CC(CC(C3)C1)C2,0.411
18,COc1ccc(OC)c(N=c2oc3cc(O)ccc3cc2C(N)=O)c1,1.99
19,CCOc1ccc(-n2c(C)nc3cc(C(=O)NCc4ccco4)ccc32)cc1,0.364
20,CCNc1nc(NC(C)CC)nc(Oc2ccc(=O)[nH]n2)n1 (stereo not drawn),-0.162
21,Cc1nn(C)c(C)c1CN(C)C(=O)c1cc2n(n1)C(C(F)(F)F)CC(c1cccs1)N2 (stereo not drawn),0.0534
22,O=C(NCc1ccncc1)C1CCCN(S(=O)(=O)Cc2ccccc2)C1 (stereo not drawn),-0.193
